D1 antagonist: human D1 dopamine receptor antagonism. AID 504652. hit rate 3.2% among 360,000. activity change, negative = inhibition, % at 10 µM. HEK293 TREx D1 cells, calcium flux, dopamine EC80; hits give low values. P21728; in the data active = activity change below about -30%
Target sequence (P21728 whole entry, looked up): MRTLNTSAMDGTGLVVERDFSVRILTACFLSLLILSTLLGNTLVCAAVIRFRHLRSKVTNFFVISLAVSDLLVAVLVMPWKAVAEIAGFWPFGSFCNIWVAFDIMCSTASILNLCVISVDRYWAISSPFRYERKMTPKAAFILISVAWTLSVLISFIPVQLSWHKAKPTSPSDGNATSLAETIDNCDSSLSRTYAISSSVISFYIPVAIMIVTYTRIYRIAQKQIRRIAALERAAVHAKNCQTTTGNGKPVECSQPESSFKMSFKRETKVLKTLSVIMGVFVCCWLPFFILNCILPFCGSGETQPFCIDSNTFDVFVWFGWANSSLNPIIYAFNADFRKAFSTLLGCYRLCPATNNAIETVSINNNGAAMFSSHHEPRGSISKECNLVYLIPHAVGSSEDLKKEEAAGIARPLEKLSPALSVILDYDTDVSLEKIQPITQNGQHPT
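Compound effects on dopamine-evoked calcium signalling were measured in tetracycline-induced HEK293 Trex D1 cells. Dopamine at EC80 followed a 180 s compound pre-read, and fluorescence was tracked kinetically for 180 s more.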
TRHR PAM: allosteric enhancers of human TRH receptor. P34981. TRHR cells, fluo-8 calcium fluorescence, EC20 TRH enhancement. enhancement, % at 2 µM. hit rate 0.66% among 360,000. AID 493056; in the data active = enhancement above about 30%
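Enhancer read-out: after compound pinning and an initial kinetic agonist-mode read, an EC20 of TRH (10 nM final) was injected and fluo-8 calcium signal (Ex 480/Em 530) followed at 1 s/cycle for 100 cycles in TRHR-expressing cells.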
D1 PAM: potentiators of human D1 dopamine receptor; P21728; HEK293 TREx D1 cells, calcium flux, dopamine EC20 potentiation; potentiation, % at 10 µM; hit rate 0.036% among 360,000; in the data active = potentiation above about 30%
D1 agonist: agonists of human D1 dopamine receptor | activation, % at 2 µM | HEK293 T-REx D1 cells, calcium flux, agonist mode | hit rate 1% among 360,000
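Agonism was scored from calcium flux recorded over 180 s (1 read/s) after pintool compound addition, following a 10-cycle baseline. Cells were inducible force-coupled HEK293 TREx D1, plated overnight at 30 C and loaded with no-wash calcium dye.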
TRHR ag: activates the human TRH receptor. P34981. TRHR cells, calcium flux fluo-8, FDSS agonist mode. hit rate 0.18% among 360,000. activation, % at 2 µM
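Fluo-8-loaded TRHR cells; 10 s baseline, compound added, kinetic Ca2+ fluorescence read 1/s, agonist mode.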
Each line names hits and unclear results; the compound was inactive in the other large screens; ! = a repeat was not active. An excerpt weighted towards active compounds, which were near 4.6% of everything screened. Rule as the data show it, unless noted: active = activation above about 30%; inactive = the rest.

CN1CCN(S(=O)(=O)c2ccc(N3CCN(S(=O)(=O)/C=C/c4ccccc4)CC3)nc2)CC1	D1 antagonist -49
Cc1nn(Cc2ccc(C(=O)Nc3ccccc3C(F)(F)F)o2)c(C)c1Br	D1 antagonist -65
Cc1ccc(NC(=O)Cn2nc(C)n3cccc3c2=O)c(C)c1	none
Cc1cc(C)cc(NC(=O)CCN2C(=O)c3ccccc3Sc3ncccc32)c1	none
Cc1ccc(CS(=O)(=O)CCC(=O)NCCc2ccccc2)cc1	none
CC(=O)Nc1ccc(OCC(=O)N(CC(C)C)C2CCS(=O)(=O)C2)cc1 (stereo unspecified)	none
O=C(CSc1nc2ccccc2nc1Cc1ccc(Cl)cc1)N1CCCc2ccccc21	none
CNC(=O)c1c(NC(=O)c2ccc(S(=O)(=O)N3CCCc4ccccc43)cc2)sc2c1CCN(C)C2	D1 antagonist -57, TRHR PAM 34
Cc1ccc(C2=CC(c3ccccc3F)n3c(nc4ccccc43)N2)cc1C (stereo unspecified)	none
O=C(CN1C(=O)/C(=C\c2cccc(Cl)c2)Sc2ccccc21)NCCCN1CCOCC1	D1 antagonist -84, D1 agonist 53
Cc1ccc(NC(=O)CSc2ccc(-c3ccc4c(c3)OCO4)nn2)cc1F	none
COCCNC(=O)CN(c1ccccc1OC)S(C)(=O)=O	D1 antagonist -30
C=CCn1c(SCC(=O)N2CCOCC2)nc(O)cc1=O	none
CC(C)C[C@@H](CSc1ccccc1)N1CCN(CCc2ccccc2)CCC1=O	none
COc1ccc(C(=O)COC(=O)CCN2C(=O)C3C4CC(C(Br)C4Br)C3C2=O)cc1 (stereo unspecified)	none
CC1CCCN(CC(O)COc2ccc(-c3ccccc3)cc2)C1 (stereo unspecified)	D1 agonist 42
c1ccc(-c2ccnc3ncnn23)nc1	none
CC(C)C(=O)NC(=S)Nc1c(Cl)ccc2nsnc12	none
CN(Cc1cnn(C)c1)Cc1nc(-c2ccc(Cl)cc2)no1	none
COc1cccc(NC(=O)CCCCCN2C(=O)[C@@H]3Cc4ccccc4CN3C2=O)c1	none
Fc1ccc2ncc3c(-c4ccccc4)n[nH]c3c2c1	none
Cc1ccc(OCCn2c(C)c(/C=N/n3cnnc3)c3ccccc32)cc1	D1 antagonist -34
NC(=O)c1ccc(/C=N/O)nc1	TRHR PAM 37.6
O=C(CCc1nc2cccnc2n1Cc1cccs1)Nc1cccc(Cl)c1	none
CCOC(=O)c1cccc(NC(=O)CCn2nc(C)c(S(=O)(=O)N3CCCCC3)c2C)c1	none
O=C(/C=C/c1cccc([N+](=O)[O-])c1)Nc1ccc(NC(=O)c2cccs2)cc1	D1 antagonist -78
CCOCc1c(C(=O)N2CCN(CC(=O)Nc3ccc(F)cc3)CC2)oc2ccccc12	D1 antagonist -34
O=[N+]([O-])c1cccc(S(=O)(=O)c2ccc(NCCOCCO)c([N+](=O)[O-])c2)c1	none
Cc1ccc2c(c1)C1CN(C)CCC1N2S(=O)(=O)c1ccc(C(C)C)cc1 (stereo unspecified)	D1 antagonist -31.1
CN(Cc1ccccc1O)CC1CCCN(CCc2ccc(Cl)cc2)C1 (stereo unspecified)	none
COc1ccc(NS(=O)(=O)c2ccc(NC(=O)C3CCCO3)cc2)cc1 (stereo unspecified)	none
CCOC(=O)c1nc(NCc2ccc(Cl)cc2)c2c(C)noc2n1	D1 antagonist -49
N#Cc1c(-n2ncnc2-c2ccccc2Cl)sc2c1CCCCC2	D1 antagonist -35
COc1ccc(CCN2C(=O)CSC2c2cccc([N+](=O)[O-])c2)cc1OC (stereo unspecified)	D1 antagonist -30.2
CCOC(=O)CCc1c(C)c2ccc(OC(C)C(=O)OCC)c(C)c2oc1=O (stereo unspecified)	D1 antagonist -41
CCc1ccccc1NC(=O)CSc1ncc2c(n1)-c1ccccc1N(Cc1ccc(C)cc1)S2(=O)=O	D1 antagonist -37.0
O=C(Cn1c(=O)n(-c2ccc(Cl)cc2)c(=O)c2sc3ccccc3c21)NC1CCCCC1	none
Cc1ccc(CNC(=O)CN(C)S(=O)(=O)c2ccc3c(c2)c(=O)n(C)c(=O)n3C)cc1	none
O=c1[nH]c(CN2CCN(c3ncccn3)CC2)nc2c(Br)cc(Br)cc12	TRHR PAM 30.0
COc1ccc(S(=O)(=O)n2cccc2)cc1OC	D1 antagonist -35
CC1(C)CC(=O)C=C(c2cccc(Cl)c2O)C1	none (no result: D1 antagonist)
C=CCOC(=O)/C(=C\c1ccccc1)NC(=O)c1ccco1	D1 antagonist -43.1
O=C(Nc1ccc(Oc2cccnc2)cc1)C1CCCCN1Cc1ccc(CO)o1 (stereo unspecified)	none
COC(=O)c1ccc(NC(=O)Cn2nc(C)c3ccccc3c2=O)cc1	none
CCN(C(=O)CSc1nc2ccccc2nc1Cc1ccccc1OC)c1ccccc1	D1 antagonist -44.7
Cc1cccc(NS(=O)(=O)c2cccc(C(=O)Nc3cccc(C(=O)O)c3)c2)c1	none
CCc1nc2nc(C)cc(Nc3ccc(Br)cc3F)n2n1	none
CCc1ccccc1-n1nnc(-c2nsc(NC(=O)c3ccc(C)c(C)c3)n2)c1C	TRHR ag 33.6
C/C(=N\NC(=O)c1c(C)nc2ccccn12)c1ccc(O)cc1O	TRHR PAM 40
O=C(NCc1cccnc1)Nc1ccc(Cl)c(Cl)c1	D1 antagonist -46
Cc1ccc(S(=O)(=O)Nc2ccc(NC(=O)c3c(F)c(F)c(F)c(F)c3F)cc2)cc1	D1 agonist 46.6
O=C(NC1CC(=O)N(c2ccc(F)cc2)C1)c1ccc2c(c1)OCO2 (stereo unspecified)	none (no result: D1 antagonist)
CC(C)(C)[C@H]1C=C(C(N)=O)O[C@@H](OCc2ccc(CO)cc2)C1	D1 antagonist -30.7
CC(=O)c1c(C)[nH]c(C(=O)Nc2cc(S(=O)(=O)N3CCCCC3)ccc2C)c1C	D1 antagonist -31
CCOC(=O)Cn1c(=O)n(CC(=O)OCC)c2ccccc21	none
S=c1[nH]nc(-c2cccc(Cl)c2)n1/N=C/c1ccco1	none
CCc1ccc(-c2nc(SCC(=O)NCCOC)c(-c3ccc(C)cc3)[nH]2)cc1	none
COc1ccc2nc(C)cc(Nc3ccc(Cl)c(Cl)c3)c2c1	none
Cn1c(=O)c2c(SCC(=O)Nc3ccccc3C(F)(F)F)nc(C3CCCC3)nc2n(C)c1=O	none
CCOC(=O)CN(c1ccccn1)S(=O)(=O)c1ccccc1	none
CCCn1c(=N)n(CC(O)COc2cccc(C)c2)c2ccccc21 (stereo unspecified)	D1 agonist 44
CCCOC(=O)C1[C@H]2C(=O)N(Cc3ccco3)C[C@]23C=C[C@H]1O3 (stereo partly specified)	D1 antagonist -61
Cc1ccc(NC(=O)OCCN2CCN(S(=O)(=O)c3ccc(C)cc3)CCC2=O)cc1	none
COC(=O)CN(c1ccccc1C)S(C)(=O)=O	D1 antagonist -38
COc1ccc(C2=CC(c3ccc(F)cc3)n3ncc(C(=O)Nc4ccc(C)cc4)c3N2)cc1 (stereo unspecified)	none
Cc1ccc(NS(=O)(=O)c2cc(C(=O)N(C)C)ccc2C)cc1C	D1 antagonist -37
COc1ccc(-c2cc3c(=O)n(CC(=O)Nc4cc(C)ccc4C)ccn3n2)cc1	none
